Laboratory results as given in PubChem BioAssay (NCI).
This is part of a sample that, as a whole, favours compounds with a hit. Of some 83,000 tested, about 20% had one in any assay.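 In brief: 96-well plates, 48 h treatment, single concentration, percent growth endpoint.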 Values without a mark were called inactive. Calls of active or inactive are those of the source. The calls were made as follows: active = growth percent below 10; inactive = the rest.

Tests used:
Assay in all cases: NCI-60 one-dose screen, 48 h (100 = growth as untreated, 0 = no growth, -100 = all killed)
Conditions in all cases: 10 µM unless noted
NCI-H23 lung = tested on: NCI-H23 lung
NCI-H226 lung = tested on: NCI-H226 lung
NCI-H322M lung = tested on: NCI-H322M lung
NCI-H460 lung = tested on: NCI-H460 lung
HOP-92 NSCLC = tested on: HOP-92 NSCLC
NCI-H522 lung = tested on: NCI-H522 lung
A549/ATCC NSCLC = tested on: A549/ATCC NSCLC
786-0 renal = tested on: 786-0 renal
COLO 205 colon = tested on: COLO 205 colon
DU-145 prostate = tested on: DU-145 prostate
K-562 leukemia = tested on: K-562 leukemia
MALME-3M melanoma = tested on: MALME-3M melanoma
MDA-MB-231 breast = tested on: MDA-MB-231 breast
RXF 393 renal = tested on: RXF 393 renal
SF-268 CNS = tested on: SF-268 CNS
SF-295 CNS = tested on: SF-295 CNS
SF-539 CNS = tested on: SF-539 CNS
UACC-257 melanoma = tested on: UACC-257 melanoma
M14 melanoma = tested on: M14 melanoma

Compound | growth (NCI-H23 lung) [%] | growth (NCI-H226 lung) [%] | growth (NCI-H322M lung) [%] | growth (NCI-H460 lung) [%] | growth (HOP-92 NSCLC) | growth (NCI-H522 lung) [%] | growth (A549/ATCC NSCLC) [%] | growth (786-0 renal) [%] | growth (COLO 205 colon) | growth (DU-145 prostate) [%] | growth (K-562 leukemia) [%] | growth (MALME-3M melanoma) [%] | growth (MDA-MB-231 breast) | growth (RXF 393 renal) | growth (SF-268 CNS) [%] | growth (SF-295 CNS) | growth (SF-539 CNS) [%] | growth (UACC-257 melanoma) | growth (M14 melanoma) [%]
COc1c(B(O)O)cccc1-c1nc2ccc3[nH]ncc3c2c2c1CCC2 | 75.5 | 68.3 | 57.6 | 47.9 | 72.1% | 62.7 | 60.2 | 55.7 | 66.2% | 63.3 | 77.9 | 98.4 | 40.7% | 4.27% (active) | 65.9 | 86.9% | 54.7 | 111% | 65
c1ccc(-c2n[nH]c(-c3ccccn3)n2)nc1 | 102 | 118 | 121 | 106 | 94% | 96.8 | 105 | 97 | 143% | 133 | 104 | 107 | 116% | 95.7% | 140 | 98.1% | 106 | 106% | 111
CN(C)Cc1ccc[nH]1 | 93.2 | 93.3 | 130 | 103 | 103% | 67.6 | 99.4 | 107 | 101% | 115 | 113 | 126 | 77.6% | 95.3% | 103 | 90.1% | 92.3 | 0.0923% (active) | 93.2
C[C@@H]1C[C@H]2C(=O)O[C@@H](C)[C@H](NC(=O)[C@H](Cc3cc(F)cc(F)c3)NC(=O)Nc3ccc(C4CC4)cc3F)C(=O)N3CCC[C@H]3C(=O)N3CCCC[C@H]3C(=O)N[C@@H](C)C(=O)N2C1 | 28.7 | 19.8 | 45.4 | 13.6 | 3.54% (active) | 19.4 | 18.3 | 20 | -33.2% (active) | 21.8 | 17.5 | 18.5 | -14.4% (active) | -1.09% (active) | 22.5 | -1.67% (active) | 24.7 | 6.5% (active) | 10.7
O=C(O)c1ccccc1C(F)(F)F | 66.7 | 89.2 | 106 | 102 | 88.2% | 72.1 | 16.1 | 96.2 | 102% | 102 | 102 | 103 | 95.3% | 102% | 96.3 | 95.6% | 93.7 | -1.89% (active) | 93.4
